Source: PubChem BioAssay
HP1b binding inh: blocks HP1-beta chromodomain binding to methylated histone tails; 390,000 compounds, 0.56% hits; P83916; AlphaScreen HP1-beta / biotin-H3K9me3 peptide binding; AID 540317; Potency, µM (series often up to 114 µM), for inactives: top-dose activity change, negative = inhibition, most hits filed as inhibitors; also: nearly all actives have a fitted effect of over 70% in size
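HP1-beta protein (50 nM final) preincubated 30 min at room temperature with biotinylated H3(1-18)K9me3 peptide (50 nM) in PBS pH 7.4, 0.01% Tween-20, then compound added for 30 min. AlphaScreen streptavidin donor/nickel chelate acceptor beads (10 ug/mL final), 30 min dark, luminescence read.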
JMJD2A Tudor inh: blocks the human JMJD2A Tudor domain; AlphaScreen JMJD2A-Tudor / H3K4me3 peptide binding; Potency, µM (top dose mostly 114 µM), for inactives: top-dose activity change, negative = inhibition, hits mostly inhibitors; 390,000 compounds, 4.4% hits; AID 504339; also: % is scaled to controls: 0 for no effect and ±100 for the full control effect; nearly all actives have a fitted effect of over 50% in size
Target sequence (O75164 whole entry, looked up, the tested form may be a part): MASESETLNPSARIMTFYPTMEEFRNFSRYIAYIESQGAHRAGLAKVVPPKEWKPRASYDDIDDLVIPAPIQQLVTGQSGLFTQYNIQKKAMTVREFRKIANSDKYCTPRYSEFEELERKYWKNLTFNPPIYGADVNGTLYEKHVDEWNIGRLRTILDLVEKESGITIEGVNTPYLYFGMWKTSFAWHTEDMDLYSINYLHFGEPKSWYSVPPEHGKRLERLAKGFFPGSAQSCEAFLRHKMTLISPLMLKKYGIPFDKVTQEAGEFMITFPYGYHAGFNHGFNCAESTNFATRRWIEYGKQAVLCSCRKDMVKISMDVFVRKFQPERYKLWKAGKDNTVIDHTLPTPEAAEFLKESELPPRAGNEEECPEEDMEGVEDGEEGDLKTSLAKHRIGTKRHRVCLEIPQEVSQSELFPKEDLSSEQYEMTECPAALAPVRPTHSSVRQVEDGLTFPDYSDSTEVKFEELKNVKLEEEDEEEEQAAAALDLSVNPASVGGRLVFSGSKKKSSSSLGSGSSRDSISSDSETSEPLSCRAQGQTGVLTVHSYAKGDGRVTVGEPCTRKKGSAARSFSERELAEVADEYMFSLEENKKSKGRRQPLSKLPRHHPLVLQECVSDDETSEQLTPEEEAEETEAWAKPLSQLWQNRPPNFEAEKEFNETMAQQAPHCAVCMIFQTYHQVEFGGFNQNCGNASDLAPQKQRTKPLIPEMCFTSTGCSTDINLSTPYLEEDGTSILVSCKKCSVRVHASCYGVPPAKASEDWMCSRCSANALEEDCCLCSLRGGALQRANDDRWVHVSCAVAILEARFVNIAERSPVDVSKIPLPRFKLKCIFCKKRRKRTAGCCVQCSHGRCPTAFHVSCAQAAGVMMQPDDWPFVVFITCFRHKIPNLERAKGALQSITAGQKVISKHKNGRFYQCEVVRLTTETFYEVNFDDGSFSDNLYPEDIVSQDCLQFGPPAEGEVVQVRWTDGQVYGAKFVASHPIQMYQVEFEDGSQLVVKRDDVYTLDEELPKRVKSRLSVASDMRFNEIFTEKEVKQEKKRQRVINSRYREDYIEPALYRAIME
BAZ2B block: blocks human BAZ2B. Q9UIF8. AlphaScreen BAZ2B-H3K14Ac peptide displacement. Potency, µM (series often up to 114 µM), inactives show top-dose activity change, negative = inhibition, most hits filed as inhibitors. 360,000 compounds, 4.4% hits. AID 504333; also: % is scaled to controls: 0 for no effect and ±100 for the full control effect; nearly all actives have a fitted effect of over 60% in size
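AlphaScreen displacement: compounds (up to 110uM) incubated 30 min at room temperature with a preformed 50 nM BAZ2B/50 nM biotinylated H3K14Ac peptide complex in PBS pH 7.4 with Tween-20. Donor and acceptor beads at 10 ug/mL final added, 20 min light-protected before reading.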
Sfp PPTase inh: inhibitors of Bacillus subtilis Sfp phosphopantetheinyl transferase. Q9F4F7. Biochemical Sfp PPTase activity, qHTS. Potency, µM, without a hit: largest response in the series, negative = inhibition, usual class: inhibitors. 310,000 compounds, 3.5% hits. AID 1490;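 also: the enzyme is Sfp with the accession as filed and its product quenches rhodamine fluorescence; 0% = enzyme reaction without inhibitor and -100% = no enzyme wells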
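Buffer: 50 mM Hepes-Na pH 7.6, 10 mM MgCl2, 0.01% Nonidet P-40, 0.01% BSA. Enzyme 15 nM, pre-exposed to compound 15 min; substrates then added and fluorescence change tracked over 30 min.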
G9a block: blocks human histone lysine methyltransferase G9a | Q96KQ7 | G9a H3K9 monomethylation, AlphaScreen, 2 h | Potency, µM (series often up to 102 µM), without a hit: at the highest dose activity, negative = inhibition, hits mostly inhibitors | 350,000 compounds, 8.8% hits | AID 504332; also: % is scaled to controls: 0 for no effect and ±100 for the full control effect; nearly all actives have a fitted effect of over 75% in size
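Methyltransferase reactions run at room temperature for 2 h (20 nM enzyme, 500 nM biotin-H3K9 peptide, 20 uM SAM) after a 15 min compound preincubation; product detected by AlphaScreen beads and anti-H3K9me1 antibody.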
Starred values were filed as active, the others as inactive; ? = inconclusive; . = no result shown; [ ] = dose if it differs, or a comment. Shown are actives, neighbours in structure and some others; about 12% of the full set was active somewhere. Calls follow the shape of the dose curve; as a rule, active = well fitted curve in the direction sought with a large enough effect; inconclusive = small, poorly fitted or top-dose-only effect, or another doubt; inactive = no such curve, though single readings can be large; an effect the other way counts as inactive or inconclusive. Potency is read from the fitted curve at half-maximal effect.

SMILES | HP1b binding inh | JMJD2A Tudor inh | BAZ2B block | Sfp PPTase inh | G9a block
O=C(c1ccccc1)[C@@H]1[C@@H]2C(=O)N(c3ccc(F)cc3)C(=O)[C@@H]2C2CCCN21 (some centres not stated) | -10% | ? | -1% | 89µM* | .
CC(=O)c1cc(Cl)ccc1OCC(=O)Nc1cccc(S(=O)(=O)N2CCCC2)c1 | 32% | 1% | 21% | . | 7.1µM*
CC1(C)Cc2c(C#N)c(NCCN3CCOCC3)nc(-c3ccco3)c2CO1 | 27% | -9% | . | -21% | -12%[59 µM]
COC(=O)C1=C(C)NC(=S)NC1c1ccc(-c2cccc(Cl)c2)o1 (configuration not stated) | 50% | 3% | ? | 7.1µM* | 10µM*
CCN(CC)c1ccc(/C=N/N(c2ccccc2)c2ccccc2)c(O)c1 | ? | 8.9µM* | 10µM* | -6% | ?
COc1cc(C(=O)NCC(c2ccc(F)cc2)N2CCOCC2)ccc1OCc1ccccc1Cl (configuration not stated) | -7% | ? | -5% | . | 5%[59 µM]
Cc1ccc(CNC(=O)Cn2cc(S(=O)(=O)Cc3ccccc3Cl)c3ccccc32)cc1 | -13% | -28% | -6% | . | 0%[59 µM]
O=C(O)CN1C(=O)/C(=C/c2ccc(N3CCCCC3)o2)SC1=S | ? | ? | 35µM* | 28µM* | 25µM*
COc1ncc2nc(-c3ccccc3)c(=O)n(CCc3ccccc3)c2n1 | . | . | . | -5% | 1%[0.501 µM]
Cc1cccc(N(CC(=O)NC2CCCC2)C(=O)c2csnn2)c1C | 41% | -2% | 0% | 2% | -1%
CCc1ccc(C(=O)c2c(N)c(-c3nc(-c4ccc5c(c4)OCO5)cs3)c3ccccn23)cc1 | 14% | -14% | 4% | . | 7%[59 µM]
CSc1ccc(/C=N/n2c(C3CCCCC3)n[nH]c2=S)cc1 | ? | ? | ? | -7% | 11µM*
CCCOc1ccc(Br)cc1-c1cc(-c2ccc(Cl)cc2)[nH]c1-c1ccncc1 | . | . | . | 39% | .
Cn1cccc1C(=O)N1CCC2(CC1)CN(c1ccncc1)C2 | . | . | . | 7% | 39%[12.7 µM]
CC(=O)c1cc(-c2ccccc2)n(CCC(=O)NCc2ccc(C)cc2)c1C | 32% | -10% | 1% | . | 2%[59 µM]
CCOCCCNC(=O)CN1C(=O)c2c(c3ccccc3n2C)C1c1ccc(OC)cc1 (configuration not stated) | 23% | 3% | ? | . | -2%[59 µM]
Cc1nnc(C)c2c(C)n(-c3cccc4cccnc34)c(C)c12 | . | . | ? | 4% | 71µM*
Cc1ccc(N/C=C/C(=O)C(C)(C)C)c(O)c1 | -10% | -32% | ? | 89µM* | -14%
Cc1cc(C)n(-c2nc3ccccc3s2)n1 | 158% | 87% | 111% | -3% | 83%
Cc1cccc(-n2c(-c3csc4ccccc34)n[nH]c2=S)c1 | ? | ? | ? | ? | 1.3µM*
O=C(C1CC(=O)N(c2ccccc2)C1)N1CCC(c2nc3ccccc3[nH]2)CC1 (configuration not stated) | 28% | -14% | -2% | . | 45µM*
O=c1[nH]c(-c2ccccc2)nc(-c2ccccc2)c1Cl | 40% | 13% | . | . | .
CSCCC(NC(=O)COc1ccccc1)C(=O)N1CCN(C(C)=O)CC1 (configuration not stated) | 20% | -15% | -18% | 14% | -11%
Cc1ccccc1OCC(=O)NCCCNC(=O)c1ccncc1 | 4% | 0% | -1% | 1% | 27%
Cc1cccc(NC(=O)CSc2nnc(CSc3nc(C)cc(C)n3)o2)c1 | 1% | -5%[57.1 µM] | 16% | 12% | 6%[59 µM]
SMILES | HP1b binding inh | JMJD2A Tudor inh | BAZ2B block | Sfp PPTase inh | G9a block
C[C@H](NC(=O)[C@@H]1Cc2ccccc2CN1)C(=O)NC1CCCCC1 | 22% | -14% | -24% | 0% | 79µM*
Cc1ccc(CCc2nnc(SCC(=O)Nc3ccccc3Cl)n2-c2ccccc2)o1 | -4% | -33% | ? | -22% | 28µM*
CC(C)NC(=O)CCCOc1ccc(Cl)cc1Cl | 31% | -5% | -4% | -1% | 14%
Cc1c(Cl)cnc(NC(=O)COC(=O)c2ccncc2)c1Cl | -9% | ? | ? | . | -9%[12.7 µM]
COc1ccc(CC(=O)Nc2cccc(C(C)=O)c2)cc1S(=O)(=O)N1CCOCC1 | 28% | -8% | 7% | . | 18%[12.7 µM]
CC(C)(C)c1ccc(NNC(=O)C2CCC2)cc1 | 43% | -6% | -2% | 6% | 14µM*
CCOc1ccc(CN2CCN(Cc3ccc4c(c3)c3ccccc3n4CC)CC2)cc1 | ? | 22µM* | 10µM* | . | 4.5µM*
CC(C)(C)C(=O)[C@@H]1[C@@H]2C(=O)N(c3ccc4c(c3)OCCO4)C(=O)[C@@H]2C2c3ccccc3C=CN21 (some centres not stated) | ? | ? | ? | -15% | 8.9µM*
Cc1nc2nc(C)c(NS(=O)(=O)c3ccc(CC(C)C)cc3)c(=O)n2[nH]1 | -4% | 1% | 12% | 21% | 40µM*
CC(C)(C)[C@@H](O)C(Cc1ccc(Cl)cc1)n1cncn1 (some centres not stated) | . | . | . | 6% | .
NC(=S)NN=C1CCSCC1 | -9%[57 µM] | ? | . | . | .
Cc1ccc(/C=C/S(=O)(=O)NCC(=O)OCC(=O)NCc2ccccc2)cc1 | 17% | -12% | -13% | 16% | 13%
O=C(N/N=C/c1cccnc1)c1cc(O)c(O)c(O)c1 | ? | 28µM* | 45µM* | 40µM* | 32µM*
COc1ccc(N=Nc2c(C)[nH][nH]c2=O)cc1 | -30% | -34% | 56µM* | -13% | ?
CCC(C)NC(=O)c1cccc(NC(=O)c2nsc3ccccc23)c1 (configuration not stated) | 30%[57 µM] | -2% | -33% | . | -41%[59 µM]
COc1ccc(/C=C/C(=O)N(CC(C)C)C2CCS(=O)(=O)C2)cc1 (configuration not stated) | 29% | 5% | 8% | . | 3%
CCN(CCCNc1ncnc2nc[nH]c12)c1cccc(C)c1 | -19% | 40µM* | 50µM* | 7% | 18µM*
COc1cccc(NS(=O)(=O)c2ccc3c(c2)CCC(=O)N3)c1 | . | -3% | . | . | .
CCOC(=O)c1ccc(-n2c(CN3CCOCC3)nc3ccc([N+](=O)[O-])cc3c2=O)cc1 | 43% | -18% | -18% | -28% | 45µM*
CCC(CC)C(=O)Nc1c(C)n(C)n(-c2ccccc2)c1=O | 25% | 3% | 10% | 6% | -4%
COc1cccc(-c2nc3c(c(SCC(=O)N4CCOCC4)n2)Cc2c(CO)cnc(C)c2O3)c1 | 19% | ? | ? | 16% | 14µM*
COc1ccc(Br)cc1CNC(=O)CCSCc1ccc(Cl)cc1 | 34% | -7% | -1% | . | -18%[59 µM]
O=C(O)c1cc2ccccc2cn1 | 0%[57 µM] | 0.32µM* | . | . | .
Cc1nc(N2CCOCC2)c2nc(-c3ccccc3)n(CCCN(C)C)c2n1 | . | . | . | 35% | .
CCOc1ccc(C(=O)NC(=S)Nc2ccccc2N2CCCCC2)cc1[N+](=O)[O-] | ? | ? | 23% | 17% | 21%[59 µM]
